# Test results taken from PubChem BioAssay (NCI).
# The panel holds about 83,000 compounds, 20% with a hit somewhere; the sample as a whole holds those more often.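 Plates (96-well) were seeded with cells, treated with compound at one concentration, and incubated for 48 hours before percent growth was determined.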 Values without a mark were called inactive. Calls of active or inactive are those of the source. Rule for the calls: active = growth percent below 10; inactive = the rest.
# How the values were obtained:
# Assay in all cases: NCI-60 one-dose screen, 48 h (100 = growth as untreated, 0 = no growth, -100 = all killed)
# Details in all cases: 10 µM unless noted
# EKVX NSCLC = system: EKVX NSCLC
# SN12C renal = system: SN12C renal
# TK-10 renal = system: TK-10 renal
# ACHN renal = system: ACHN renal
# A498 renal = system: A498 renal
# CCRF-CEM leukemia = system: CCRF-CEM leukemia
# MOLT-4 leukemia = system: MOLT-4 leukemia
# UO-31 renal = system: UO-31 renal
# CAKI-1 renal = system: CAKI-1 renal
SMILES,growth (EKVX NSCLC),growth (SN12C renal),growth (TK-10 renal),growth (ACHN renal),growth (A498 renal),growth (CCRF-CEM leukemia),growth (MOLT-4 leukemia),growth (UO-31 renal),growth (CAKI-1 renal)
COc1ccc(/C(=C\c2cc(OC)c(OC)c(OC)c2)C(=O)N2CCN(c3ccccc3)CC2)cc1O,94.7%,93.8%,103%,98.3%,94%,85.5%,91.3%,–,–
O=C1/C(=C\c2cccn2Cc2ccc(Cl)cc2)c2ccccc2N1c1c(Cl)cccc1Cl,62.2%,–,87.6%,65.7%,98%,82.4%,75.1%,63%,75%
Cc1cc2nc3c(=O)[nH]c(=O)nc-3n(CC=O)c2cc1C,95.6%,97.7%,111%,105%,116%,160%,109%,–,64.8%
Nc1nc2c(c3ncccc13)C(c1ccccc1)Cc1ncccc1-2 (stereo unspecified),78.8%,–,89.9%,84.4%,78.2%,72.3%,65.8%,61.1%,77.2%
Clc1ccc2c(c1)-n1cccc1C(c1ccc3ccccc3c1)=NC2,99.5%,124%,185%,91.7%,–,84.6%,–,64.8%,–
CCCc1n(Cc2ccc3ccccc3c2)c2ccccc2[n+]1Cc1ccc2ccccc2c1,-4.84% (active),-48.4% (active),-79.7% (active),–,-17.2% (active),-32.3% (active),-58.9% (active),-15.4% (active),–
CC(C)(C)CC(C)(C)NCc1cc(C(C)(C)C)cc(CNC(C)(C)CC(C)(C)C)c1O,37.2%,69.3%,–,37.4%,64.9%,49.3%,30.3%,27.4%,55.3%
O=C1/C(=C\c2cccn2Cc2ccc(F)cc2)c2ccccc2N1c1c(Cl)cccc1Cl,54.6%,–,81%,62.9%,106%,83%,74.1%,51.8%,67.5%
N#Cc1ccc(NC(=O)Nc2nc3ccc(OC(F)(F)F)cc3s2)cc1,-6.94% (active),-4.65% (active),–,-10.6% (active),-28.1% (active),3.09% (active),-13.9% (active),-2.76% (active),-15.5% (active)
Cc1ccc(S(=O)(=O)NC(CCC(=O)Nc2ccc(Cl)cc2)C(=O)Nc2ccc(Cl)cc2)cc1 (stereo unspecified),–,39.8%,25.7%,30%,-0.58% (active),4.45% (active),10.7%,38.2%,41.9%
Nc1ncnc2c1N=C(c1ccc(F)cc1)CC(c1sc(Cl)nc1Cl)N2 (stereo unspecified),–,81.3%,93.2%,95.5%,68.9%,29.1%,–,63.2%,98%
COc1ccc(/C=C2\CCCC3=C2N=C2SC(C)=NN2C3c2ccc(OC)c(OC)c2)cc1OC (stereo unspecified),–,26.6%,25.6%,20.7%,52.2%,3.82% (active),27.7%,36.1%,26.1%
Cc1ccc2cc3c(NC(=O)c4cccnc4)nn(C)c3nc2c1,–,101%,103%,89%,91.7%,72.2%,94.3%,78.6%,85.7%
COc1ccc(C2CC(c3cccc(Nc4ccnc5cc(Cl)ccc45)c3)=NN2c2ccc(Cl)cc2)cc1 (stereo unspecified),–,89.7%,93.6%,50.5%,49.7%,53.5%,–,50.1%,1.94% (active)
Cc1nc2ccc(Nc3nc(NCCN4CCOCC4)nc(Nc4ccc(F)cc4)n3)cc2n1Cc1ccccc1,–,61.8%,60.6%,52.2%,-13.9% (active),29.5%,22.7%,37.3%,55.6%
COc1ccc(-c2nc(-c3ccccc3OCc3ccccc3OC)nc(C)c2C(C)=O)cc1,–,85.1%,103%,87%,79.1%,73.1%,62.4%,64.3%,73.3%
CCCCn1cnc(-c2cc(-c3ccccc3)cc(C(F)(F)F)c2)n1,–,98.2%,102%,106%,70.9%,97.1%,88.8%,87.9%,91.5%
Nc1c(C(=O)c2ccc(Br)cc2)sc2nc3c(cc12)CCCC3,–,90.7%,108%,96.3%,70.9%,89.9%,96.4%,89.7%,105%
COc1ccc(C2=NN(C=O)C(c3ccc(OS(=O)(=O)c4ccc(C)cc4)c(OC)c3)C2)cc1 (stereo unspecified),–,76.9%,73.2%,69.1%,39.6%,37.9%,40.7%,53.9%,52.7%
Oc1ccc(Nc2ncnc3c2sc2ncccc23)cc1,–,17.1%,59.7%,9.05% (active),8.96% (active),16%,–,-9.84% (active),13.1%
C=CCn1c(C)nc2cc(Nc3nc(N4CCOCC4)nc4nc[nH]c34)ccc21,–,84.3%,92.4%,93.7%,37.5%,89.9%,74.4%,87.4%,93.8%
Cc1nc2ccc(Nc3nc(N4CCOCC4)nc(N4CCN(C)CC4)n3)cc2n1Cc1ccccc1,–,113%,87.2%,94.7%,40.6%,79.9%,–,62.7%,102%
O=C(/C=C/c1cn(-c2ccccc2)nc1-c1cccc(Nc2ccnc3cc(Cl)ccc23)c1)c1ccc2c(c1)OCO2,–,117%,123%,105%,92.3%,17.2%,–,84.8%,100%
Cc1nc2ccc(Nc3nc(Cl)nc(N4CCOCC4)n3)cc2n1Cc1ccccc1,–,78.2%,44.7%,79.4%,91.7%,45.7%,–,73.8%,104%
Cc1cc(C)c(C#N)c(SCC(=O)c2sc3c(C#N)c(C)cc(C)[n+]3c2[O-])n1,–,31.4%,35.3%,31%,-6.21% (active),9.64% (active),2.71% (active),45.5%,-6.91% (active)
Nc1nonc1-c1nc2ccccc2n1Cc1ccc(F)cc1,–,62.4%,55.9%,68.1%,42.1%,54.2%,30%,42.9%,35.9%
COc1ccc2cc(-c3nc(C)c(C(C)=O)c(-c4ccc(C)cc4)n3)ccc2c1,–,95.5%,93.9%,98.7%,83%,89.7%,106%,72.9%,79.5%
